# According to PubChem BioAssay (NCATS):
# A number with no mark means an inactive call. Results filed as inconclusive are left out. Where a call stands in place of a potency, no number is given. Calls of active or inactive are those of the source. Calls follow the shape of the dose curve; as a rule, active = well fitted curve in the direction sought with a large enough effect; inconclusive = small, poorly fitted or top-dose-only effect, or another doubt; inactive = no such curve, though single readings can be large; an effect the other way counts as inactive or inconclusive.
# Tests used:
# [1] = biological target: Glutathione peroxidase 1 (Homo sapiens) (UniProt P07203); assay: Primary qHTS Assay for Inhibitors of Recombinant Selenoprotein Glutathione Peroxidase 1 (GPX1) (AID 1845191); also: nearly all actives have a fitted effect of over 65% in size
# How it was run: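 GR-coupled assay: compounds preincubated 30 min at room temperature with GPX1, then reaction started with CHP; final 10 nM GPX1, 1 mM GSH, 0.5 mM CHP, 0.5 mM NADPH, 100 nM GR, 0.01% BSA, pH 7.5 Tris buffer. NADPH fluorescence (340/450 nm) read at 0 and 15 min.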
# [2] = biological target: Phospholipid hydroperoxide glutathione peroxidase GPX4 (Homo sapiens) (UniProt P36969); assay: Primary qHTS Assay for Inhibitors of Recombinant Selenoprotein Glutathione Peroxidase 4 (GPX4) (AID 1845192); also: nearly all actives have a fitted effect of over 65% in size; as to activity change, negative = inhibition: series mostly up to about 50 µM
# How it was run: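 GR-coupled assay: recombinant GPX4 preincubated 30 min with compound at room temperature; final 200 nM GPX4, 1 mM GSH, 0.5 mM cumene hydroperoxide, 0.5 mM NADPH, 100 nM GR, 0.01% BSA, pH 7.5 Tris. NADPH fluorescence (340/450 nm) read at 0 and 15 min.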
# [3] = biological target: Luciferin 4-monooxygenase (Photinus pyralis) (UniProt P08659); assay: Primary firefly luciferase (FLuc) qHTS assay for identification of artifact compounds. (AID 1845220); also: nearly all actives have a fitted effect of over 60% in size; as to activity change, negative = inhibition: series mostly up to about 54 µM
# How it was run: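 Enzymatic FLuc inhibition assay: compounds pre-exposed to luciferin/ATP (10 uM each) for 15 min, then purified P. pyralis enzyme at 10 nM added. Read-out: luminescence at 5 min.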
# [4] = Primary fluorescence-based thiol-reactive (MSTI) qHTS assay for identification of artifact compounds. (AID 1845221); also: nearly all actives have a fitted effect of over 65% in size; also: potency is read from the fitted curve at half-maximal effect;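 as to activity change, negative = thiol reactive: series mostly up to about 54 µM; thiol-reactive compounds lower the probe fluorescence signal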
# How it was run: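 MSTI probe at 4 uM final in 2% DMSO/PBS pH 7.4; compounds, 1 h at room temperature in dark. Fluorescence Ex/Em 525/598 nm, normalised to Acetyl-MSTI and MSTI, fitted to 4-parameter Hill.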
# [5] = tested on: Nanoluciferase (engineered Oplophorus gracilirostris luciferase); assay: Primary Nanoluciferase (NLuc) qHTS assay for identification of artifact compounds. (AID 1845222); also: potency is read from the fitted curve at half-maximal effect;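 as to activity, negative = inhibition: NLuc secreted into diluted conditioned medium of S16 cells; series mostly up to about 54 µM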
# How it was run: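 S16 cell supernatant NLuc, 1:55; cpds qHTS; 15 min RT dark; Nano-Glo substrate 1:100, 5 min; luminescence; Hill fit of % inhibition.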
# [6] = Primary redox qHTS assay for identification of artifact compounds. (AID 1845223)
# How it was run: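 Amplex Red (25 uM) and HRP (250 mU/mL) in HBSS, with compounds for 15 min, then 250 uM DTT for 30 min, room temperature, dark. Fluorescence 525/598 nm read; normalized to DMSO and 10 uM DA3003; Hill fit.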
# Glutathione peroxidase 1 (Homo sapiens), sequence (P07203 whole entry, looked up): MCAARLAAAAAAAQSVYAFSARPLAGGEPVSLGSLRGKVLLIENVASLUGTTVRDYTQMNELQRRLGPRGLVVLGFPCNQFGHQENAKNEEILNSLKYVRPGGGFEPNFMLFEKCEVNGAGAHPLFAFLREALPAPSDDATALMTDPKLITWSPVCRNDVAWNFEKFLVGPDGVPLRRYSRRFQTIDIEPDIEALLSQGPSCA
# Phospholipid hydroperoxide glutathione peroxidase GPX4 (Homo sapiens), sequence (P36969 whole entry, looked up): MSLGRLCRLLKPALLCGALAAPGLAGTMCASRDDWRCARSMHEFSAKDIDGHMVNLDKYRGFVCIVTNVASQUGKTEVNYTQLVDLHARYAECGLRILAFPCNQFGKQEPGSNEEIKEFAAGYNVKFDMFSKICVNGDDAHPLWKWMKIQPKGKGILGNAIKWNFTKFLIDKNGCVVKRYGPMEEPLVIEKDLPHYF
structure (smiles),measurement,setting,value
CC1OC(OC2C(O)C(C(=O)O)OC(OC3CCC4(C)C(CCC5(C)C4C=CC4=C6CC(C)(C)CC(O)C6(C)CCC45C)C3(C)C)C2OC2OCC(O)C(O)C2O)C(O)C(O)C1O (stereo unspecified),Potency,[1],inactive
same,Potency,[2],inactive
same,outcome,[3],inactive [at 11.6 µM]
same,"activity change, negative = thiol reactive",[4],161% [at 11.5 µM]
same,"activity, negative = inhibition",[5],-10.9% [at 11.6 µM]
same,redox activity (% of DA3003),[6],18.4% [at 11.5 µM]
Cn1ccnc1CCOC(c1cc2nccc(C(=O)O)c2[nH]1)c1ccccc1Cl (stereo unspecified),Potency,[1],inactive
same,Potency,[2],inactive
same,Potency,[3],inactive
same,Potency,[4],inactive
same,Potency,[5],inactive
same,Potency,[6],inactive
O=C(CCCCc1ccc2ccccc2c1)C(F)(F)F,Potency,[1],inactive
same,Potency,[2],inactive
same,Potency,[3],inactive
same,Potency,[4],inactive
same,Potency,[5],inactive
same,Potency,[6],inactive
CCC(CCO[C@@H]1O[C@H](CO[C@H]2OC[C@](O)(CO)[C@H]2O)[C@@H](O)[C@H](O)[C@H]1O)C(C)(C)O (stereo partly specified),Potency,[1],inactive
same,Potency,[2],inactive
same,Potency,[3],inactive
same,Potency,[4],inactive
same,Potency,[5],inactive
same,Potency,[6],inactive
CC[C@H]1OC(=O)[C@H](C)[C@@H](O[C@H]2C[C@@](C)(OC)[C@@H](O)[C@H](C)O2)[C@H](C)[C@@H](O[C@@H]2O[C@H](C)C[C@H](N(C)C)[C@H]2O)[C@@](C)(O)C[C@@H](C)[C@@H]2N[C@@H](COCCOC)OC([C@H]2C)[C@]1(C)O,Potency,[1],inactive
same,Potency,[2],inactive
same,Potency,[3],inactive
same,Potency,[4],inactive
same,Potency,[5],inactive
same,Potency,[6],inactive
COC(=O)C1=C[C@@H](O)[C@@H](O)[C@H](O[C@@H]2O[C@H](COC(=O)/C=C/c3ccccc3)[C@@H](O)[C@H](O)[C@H]2O)C1,Potency,[1],inactive
same,Potency,[2],inactive
same,Potency,[3],inactive
same,Potency,[4],inactive
same,Potency,[5],inactive
same,Potency,[6],inactive
CCn1c2ccccc2c2cc(CNC)ccc21,Potency,[1],inactive
same,Potency,[2],inactive
same,Potency,[3],inactive
same,Potency,[4],inactive
same,Potency,[5],inactive
same,Potency,[6],inactive
COc1cc2c(cc1OC)CN(C(=O)[C@@H](NCc1ccncc1)C(C)(C)C)CC2,Potency,[1],inactive
same,Potency,[2],inactive
same,Potency,[3],inactive
same,Potency,[4],inactive
same,Potency,[5],inactive
same,Potency,[6],inactive
CC1CCC2(C(=O)OC3OC(CO)C(O)C(O)C3O)CCC3(C)C(=CCC4C5(C)CC(O)C(O)C(C)(C(=O)O)C5CCC43C)C2C1(C)O (stereo unspecified),Potency,[1],inactive
same,Potency,[2],inactive
same,Potency,[3],inactive
same,Potency,[4],inactive
same,Potency,[5],inactive
same,Potency,[6],inactive
C=C1CC[C@H]2[C@@H](/C=C(\C)C(=O)[C@@]3(OC(C)=O)C[C@H](C)[C@H](OC(C)=O)[C@@H]3[C@H]1OC(C)=O)C2(C)C,Potency,[1],inactive
same,Potency,[2],inactive
same,Potency,[3],inactive
same,Potency,[4],inactive
same,Potency,[5],inactive
same,Potency,[6],inactive
O=C(/C=C/c1ccccc1)OCC1=CC[C@@H]2C(C(=O)O)=CO[C@@H](O[C@@H]3O[C@H](CO)[C@@H](O)[C@H](O)[C@H]3O)[C@H]12,Potency,[1],inactive
same,Potency,[2],inactive
same,Potency,[3],inactive
same,Potency,[4],inactive
same,Potency,[5],inactive
same,Potency,[6],inactive
O=C(/C=C/c1ccc(O)c(O)c1)OCc1ccccc1O[C@@H]1O[C@H](CO)[C@@H](O)[C@H](O)[C@H]1O,Potency,[1],inactive
same,Potency,[2],inactive
same,Potency,[3],inactive
same,Potency,[4],0.922 µM (active)
same,Potency,[5],inactive
same,Potency,[6],inactive
COc1cc(/C=C/C(=O)OC2CC(OC(C)=O)C(OC(C)=O)C3C2CCC2C(=O)OC(c4ccoc4)CC23C)ccc1O[C@@H]1O[C@H](CO)[C@@H](O)[C@H](O)[C@H]1O (stereo partly specified),Potency,[1],inactive
same,Potency,[2],inactive
same,Potency,[3],inactive
same,Potency,[4],inactive
same,Potency,[5],inactive
same,Potency,[6],inactive
CC1OC(OC2C(CO)OC(OCC3OC(OC(=O)C45CCC(C)(C)CC4C4=CCC6C7(C)CCC(OC8OC(C(=O)O)C(O)C(OC9OC(CO)C(O)C(O)C9O)C8O)C(C)(C)C7CCC6(C)C4(C)CC5)C(O)C(O)C3O)C(O)C2O)C(O)C(O)C1O (stereo unspecified),"activity, negative = inhibition",[1],-12.7% [at 9.52 µM]
same,"activity change, negative = inhibition",[2],-11.9% [at 9.73 µM]
same,"activity change, negative = inhibition",[3],-1.13% [at 11.6 µM]
same,"activity change, negative = thiol reactive",[4],336% [at 11.5 µM]
same,"activity, negative = inhibition",[5],0% [at 11.6 µM]
same,redox activity (% of DA3003),[6],7.33% [at 11.5 µM]
C[C@]1(OC(=O)/C=C/c2ccccc2)C[C@H](O)[C@]2(O)C=CO[C@@H](O[C@@H]3O[C@H](CO)[C@@H](O)[C@H](O)[C@H]3O)C12 (stereo partly specified),Potency,[1],inactive
same,Potency,[2],inactive
same,Potency,[3],inactive
same,Potency,[4],inactive
same,Potency,[5],inactive
same,Potency,[6],inactive
C=C1C(O[C@@H]2O[C@H](CO)[C@@H](O)[C@H](O)[C@@H]2O)CC2C(C)(C)C(O)CCC2(C)C1CC/C(C)=C\CO (stereo partly specified),Potency,[1],inactive
same,Potency,[2],inactive
same,Potency,[3],inactive
same,Potency,[4],inactive
same,Potency,[5],inactive
same,Potency,[6],inactive
CCOc1nc2cccc(C(=O)O)c2n1Cc1ccc(-c2ccccc2-c2noc(=O)[nH]2)cc1,Potency,[1],inactive
same,Potency,[2],inactive
same,Potency,[3],inactive
same,Potency,[4],inactive
same,Potency,[5],21.3 µM (active)
same,Potency,[6],inactive
CC(=O)O[C@@H]1[C@@H](OC(=O)/C=C/c2ccccc2)[C@H](C)O[C@@H](O[C@H]2[C@@H]3C=CO[C@@H](O[C@@H]4O[C@H](CO)[C@@H](O)[C@H](O)[C@H]4O)[C@@H]3[C@@]3(CO)O[C@@H]23)[C@@H]1OC(C)=O,Potency,[1],inactive
same,Potency,[2],inactive
same,Potency,[3],inactive
same,Potency,[4],inactive
same,Potency,[5],inactive
same,Potency,[6],inactive
C[C@]1(O)CC[C@@H]2C(C(=O)O)=CO[C@@H](O[C@@H]3O[C@H](COC(=O)c4ccc(O)cc4)[C@@H](O)[C@H](O)[C@H]3O)[C@@H]21,Potency,[1],inactive
same,Potency,[2],inactive
same,Potency,[3],inactive
same,Potency,[4],10.3 µM (active)
same,Potency,[5],inactive
same,Potency,[6],inactive
O=C(O)C[C@H]1CCC(=O)[C@@H]1C/C=C\CCOC1OC(CO)C(O)C(O)C1O (stereo partly specified),Potency,[1],inactive
same,Potency,[2],inactive
same,Potency,[3],inactive
same,Potency,[4],7.36 µM (active)
same,Potency,[5],inactive
same,Potency,[6],inactive
CC1=C(C)C(=O)OC(C(C)C2C(O)CC3C4C5OC5C5(O)CC(OC6OC(CO)C(O)C(O)C6O)CC(O)C5(C)C4CCC32C)C1 (stereo unspecified),Potency,[1],inactive
same,Potency,[2],inactive
same,Potency,[3],inactive
same,Potency,[4],inactive
same,Potency,[5],inactive
same,Potency,[6],inactive
